According to PubChem BioAssay (Tox21):
Records with an inconclusive call do not appear. Active and inactive are the calls of the source. Unless noted, calls come from the whole dose curve; as a rule, active = well fitted curve in the direction sought with a large enough effect in the repeat runs; inconclusive = weak or mixed curves; inactive = no such curve, though single readings can be large; an effect the other way counts as inactive or inconclusive.

Tests used:
[1] = qHTS assay to identify small molecule antagonists of the retinoid acid receptor (RAR) signaling pathway - cell viability counter screen (AID 1159551); note: nearly all actives have a fitted effect of over 35% in size
Summary of the method: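 Retinol-stimulated (1 uM final) C3RL4 cells, compound 6 h, 37 C; readout CellTiter-Glo luminescence (ATP) after 30 min RT incubation.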

[2] = qHTS assay to identify small molecule antagonists of the retinoic acid receptor (RAR) signaling pathway (AID 1159552; note: nearly all actives have a fitted effect of over 50% in size)
Summary of the method: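 Luminescent RARE reporter read-out in C3RL4 cells: 6 hr co-treatment at 37 C of test compounds with retinol at 1 uM final. Cells plated overnight beforehand; luciferase reagent incubated 30 min at room temperature before reading.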

[3] = qHTS assay to identify small molecule agonists of the retinoic acid receptor (RAR) signaling pathway (AID 1159553)
Summary of the method: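 Reporter readout comes from luciferase under RARE control in C3RL4 cells; compound exposure lasts 6 hr at 37 C in 5% CO2, and luminescence is recorded following a 30 min room-temperature incubation with reagent.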

[4] = biological target: Luciferin 4-monooxygenase (Photinus pyralis) (UniProt P08659); assay: qHTS assay to identify small molecule inhibitors of firefly luciferase (AID 1224835); note: series mostly up to about 120 µM; nearly all actives have a fitted effect of over 25% in size
Summary of the method: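 Biochemical qHTS: compounds run as interplate titrations against purified firefly enzyme, with D-luciferin and ATP each at its KM concentration. Light output recorded by CCD imaging.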

[5] = biological target: Nuclear receptor subfamily 1 group I member 3 (Homo sapiens) (UniProt Q14994); assay: qHTS assay to identify small molecule agonists of the constitutive androstane receptor (CAR) signaling pathway (AID 1224839);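 note: HepG2 cells stably carrying human CAR and a CYP2B6 luciferase reporter; series mostly up to about 92 µM; nearly all actives have a fitted effect of over 15% in size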
Summary of the method: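 Luminescent ONE-Glo read-out after 24 hr, 37 C exposure of double-stable HepG2-CYP2B6-hCAR reporter cells to a 15-point compound series, in the presence of 0.75 uM PK11195 (final).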

[6] = qHTS assay to identify small molecule antagonists of the estrogen related receptor signaling pathway with the pleiotropic PPARgamma coactivator (PGC) from Tox21 10K library - cell viability counter screen (AID 1224840; active = well fitted cell-killing curve with a large enough effect in the repeat runs, not every such curve was filed as active; note: nearly all actives have a fitted effect of over 40% in size)
Summary of the method: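 Following seeding of 2,000 PGC/ERR cells/well and 6 hours' incubation, test compounds were delivered in DMSO. The plates then sat 17.5 hours at 37 C before a fluorogenic live-cell protease reagent (CellTiter-Fluor) was read after 30 min.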

[7] = qHTS assay to identify small molecule antagonists of the estrogen related receptor signaling pathway with the pleiotropic PPARgamma coactivator (PGC) from Tox21 10K library (AID 1224841; call rule not given here; note: series mostly up to about 92 µM; actives are mostly falling curves and most rising ones were filed inactive; nearly all actives have a fitted effect of over 50% in size)
Summary of the method: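 qHTS antagonist format: PGC/ERR cells, 2k/well, compound in DMSO by pin transfer after 6 h attachment, 18 h treatment at 37 C, One-Glo luminescence read at 30 min.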

[8] = qHTS assay to identify small molecule agonists of the estrogen related receptor signaling pathway with the pleiotropic PPARgamma coactivator (PGC) from Tox21 10K library (AID 1224842); note: nearly all actives have a fitted effect of over 15% in size
Summary of the method: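 PGC/ERR reporter cell line, 2,000 cells per well, incubated 6 h at 37 C before 23 nL compound in DMSO was added. After 18 h at 37 C, One-Glo luminescence read following 30 min at room temperature.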

[9] = biological target: Thyrotropin receptor (Homo sapiens) (UniProt P16473); assay: qHTS assay to identify small molecule agonists of the thyroid stimulating hormone receptor (TSHR) signaling pathway (AID 1224843; calls by dose curve; note: nearly all actives have a fitted effect of over 45% in size)
Summary of the method: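 Steps: seed 800 TSHR-HEK293 cells per well; add test compound and hold 30 min at ambient temperature; dispense cAMP-d2 then anti-cAMP cryptate; incubate 1 h at ambient; measure fluorescence intensity.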

[10] = qHTS assay to identify small molecule agonists of the hypoxia (HIF-1) signaling pathway - cell viability counter screen (AID 1224844; calls by dose curve; note: nearly all actives have a fitted effect of over 50% in size)
Summary of the method: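 Cells (HRE-bla ME-180, 2,000 per well) sat 5 hrs at 37C, got compound for 17 hrs, were read for CCF4-AM FRET, and were finally lysed with CellTiter-Glo for a 30 min room-temperature luminescence read.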

[11] = qHTS assay to identify small molecule agonists of the RXR signaling pathway - cell viability counter screen (AID 1159529); note: series mostly up to about 77 µM; nearly all actives have a fitted effect of over 50% in size
Summary of the method: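 CellTiter-Glo luminescence gave viability in the wells also read for beta-lactamase. Cells (RXR-alpha-UAS-bla HEK 293T, 2% charcoal-stripped FBS medium) had 5 hr plating, then 16 hr compound exposure at 37 C; tetraoctyl ammonium bromide served as positive control.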

[12] = qHTS assay to identify small molecule antagonists of the estrogen related receptor (ERR) signaling pathway from Tox21 library - cell viability counter screen (AID 1224834); note: nearly all actives have a fitted effect of over 30% in size
Summary of the method: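 After 17.5 h of compound exposure at 37 C, ERR cells are incubated with CellTiter-Fluor for 30 min and fluorescence intensity serves as the viability measure.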

[13] = qHTS assay to identify small molecule agonists of the constitutive androstane receptor (CAR) signaling pathway - cell viability counter screen (AID 1224836); note: series mostly up to about 92 µM; nearly all actives have a fitted effect of over 45% in size
Summary of the method: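 Cell viability multiplexed with the CAR agonist screen: CellTiter-Fluor fluorescence after 23 hr at 37 C. HepG2-CYP2B6-hCAR cells got compounds at 15 concentrations with PK11195 at 0.75 uM final.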

[14] = qHTS assay to identify small molecule antagonists of the constitutive androstane receptor (CAR) signaling pathway - cell viability counter screen (AID 1224837); note: series mostly up to about 92 µM; nearly all actives have a fitted effect of over 45% in size
Summary of the method: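 Counter screen run in HepG2-CYP2B6-hCAR cells: 4 hr settle, compound titration (15 concentrations) with 50 nM CITCO, 23 hr at 37 C/5% CO2, CellTiter-Fluor fluorescence.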

[15] = biological target: Nuclear receptor subfamily 1 group I member 3 (Homo sapiens) (UniProt Q14994); assay: qHTS assay to identify small molecule antagonists of the constitutive androstane receptor (CAR) signaling pathway (AID 1224838);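 note: HepG2 cells stably expressing hCAR with CYP2B6 luciferase reporter stimulated by CITCO; nearly all actives have a fitted effect of over 40% in size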
Summary of the method: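 Cell line: HepG2 double-stable for hCAR and CYP2B6-2.2kb reporter. Agonist: CITCO, 50 nM final. Compounds: 15 concentrations, 24 h, 37 C. Detection: ONE-Glo luminescence.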

Measured: Potency

Sequence of Luciferin 4-monooxygenase (Photinus pyralis) (P08659 whole entry, looked up): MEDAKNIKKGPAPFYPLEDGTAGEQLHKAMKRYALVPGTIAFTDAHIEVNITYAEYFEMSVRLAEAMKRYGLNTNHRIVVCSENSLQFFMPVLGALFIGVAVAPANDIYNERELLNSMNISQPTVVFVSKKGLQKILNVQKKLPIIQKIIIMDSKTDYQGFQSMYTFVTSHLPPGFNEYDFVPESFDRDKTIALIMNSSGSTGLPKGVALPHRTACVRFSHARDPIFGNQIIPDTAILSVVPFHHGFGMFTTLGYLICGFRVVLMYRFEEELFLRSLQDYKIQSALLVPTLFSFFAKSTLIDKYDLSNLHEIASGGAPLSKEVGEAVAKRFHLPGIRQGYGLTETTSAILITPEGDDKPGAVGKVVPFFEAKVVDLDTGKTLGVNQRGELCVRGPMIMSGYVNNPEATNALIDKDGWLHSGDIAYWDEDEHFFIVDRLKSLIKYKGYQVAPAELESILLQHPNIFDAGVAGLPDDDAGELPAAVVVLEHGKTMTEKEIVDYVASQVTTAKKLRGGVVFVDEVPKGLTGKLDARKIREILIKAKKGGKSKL
Sequence of Thyrotropin receptor (Homo sapiens) (P16473 whole entry, looked up): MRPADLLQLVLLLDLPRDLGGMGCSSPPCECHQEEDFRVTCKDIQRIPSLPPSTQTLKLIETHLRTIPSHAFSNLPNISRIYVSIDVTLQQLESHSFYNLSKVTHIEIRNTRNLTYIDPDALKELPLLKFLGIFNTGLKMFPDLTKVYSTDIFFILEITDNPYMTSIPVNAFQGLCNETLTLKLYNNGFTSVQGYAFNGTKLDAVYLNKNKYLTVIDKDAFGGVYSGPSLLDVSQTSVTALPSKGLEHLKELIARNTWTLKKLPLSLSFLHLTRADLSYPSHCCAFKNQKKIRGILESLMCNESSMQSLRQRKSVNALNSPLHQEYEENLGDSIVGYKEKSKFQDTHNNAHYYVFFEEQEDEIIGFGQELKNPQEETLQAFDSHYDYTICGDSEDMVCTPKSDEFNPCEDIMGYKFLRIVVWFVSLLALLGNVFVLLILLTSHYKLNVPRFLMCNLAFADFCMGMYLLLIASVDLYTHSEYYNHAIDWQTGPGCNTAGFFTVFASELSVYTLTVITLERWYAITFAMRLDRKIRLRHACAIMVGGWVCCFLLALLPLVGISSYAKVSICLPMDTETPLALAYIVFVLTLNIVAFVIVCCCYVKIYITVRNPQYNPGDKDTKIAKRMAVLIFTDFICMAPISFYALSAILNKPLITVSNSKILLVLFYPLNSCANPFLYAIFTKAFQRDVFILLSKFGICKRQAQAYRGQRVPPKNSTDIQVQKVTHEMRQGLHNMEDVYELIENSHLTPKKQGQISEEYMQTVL
Sequence of Nuclear receptor subfamily 1 group I member 3 (Homo sapiens) (Q14994 whole entry, looked up): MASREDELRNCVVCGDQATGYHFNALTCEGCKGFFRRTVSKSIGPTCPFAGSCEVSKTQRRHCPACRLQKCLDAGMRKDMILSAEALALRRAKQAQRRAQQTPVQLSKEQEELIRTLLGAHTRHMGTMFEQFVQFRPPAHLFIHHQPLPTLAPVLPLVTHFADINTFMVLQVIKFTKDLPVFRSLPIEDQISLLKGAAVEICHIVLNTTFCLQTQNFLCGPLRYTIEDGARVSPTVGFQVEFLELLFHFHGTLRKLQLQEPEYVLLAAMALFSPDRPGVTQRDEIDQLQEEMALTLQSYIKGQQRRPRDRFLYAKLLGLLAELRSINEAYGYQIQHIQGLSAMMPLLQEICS

COc1cccc(C(=O)NN(C(=O)c2cc(C)cc(C)c2)C(C)(C)C)c1C
not listed: [11] | [12] | [13] | [14] | [15]
inactive: all other assays above

NC(=O)c1cc([N+](=O)[O-])cc([N+](=O)[O-])c1
inactive: [11] | [12] | [4] | [13] | [14] | [6] | [9] | [10]

ClCCOCOCCCl
not listed: [2] | [11]
inactive: all other assays above

CC1(C(=O)Nc2ccc(O)c(Cl)c2Cl)CCCCC1
inactive: [11] | [4] | [13] | [14] | [6] | [8]

CN(N=O)C(N)=O
not listed: [3] | [5] | [7] | [8] | [9] | [11]
inactive: all other assays above

CC(=O)CCc1ccc2c(c1)OCO2
not listed: [8] | [11]
inactive: all other assays above

CC(C)(C)OC(=O)c1ncn2c1[C@@H]1CCCN1C(=O)c1c(Br)cccc1-2
not listed: [7] | [11] | [12]
inactive: all other assays above

N#Cc1c(Cl)cccc1Cl
not listed: [1] | [2] | [3] | [9] | [15]
inactive: all other assays above

CNNC
not listed: [9] | [11]
inactive: all other assays above

CCOP(=S)(OCC)Oc1ncn(-c2ccccc2)n1
inactive: [1] | [2] | [12] | [13] | [14] | [15] | [6] | [10]

CC1=NNC(=O)N(/N=C/c2cccnc2)C1
not listed: [1] | [2] | [3] | [5] | [10] | [15]
inactive: all other assays above

O=C(CCN1CC1)OCC(CO)(COC(=O)CCN1CC1)COC(=O)CCN1CC1
not listed: [1] | [2] | [3] | [7] | [8] | [10]
inactive: all other assays above
